# Screening results: PubChem BioAssay, The Scripps Research Institute Molecular Screening Center
# TTR transcr act – increases transthyretin transcription; SH-SY5Y TTR promoter Gaussia luciferase, luminescence; 100% = recombinant luciferase protein wells; 1.3% of 92,000 active; activation, % at 16.7 µM;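 active = activation above the mean of all tested compounds plus 3 SD, cut at about 9.5% in these data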;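 also: cells exposed to compounds for one day before reading; 0% = median of all test compound wells on the plate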
# TTR inh HuH7 – counter-screen for TTR activators: TTR transcription inhibitors in HuH7 cells; 4% of 1,100 active; shares compounds with TTR transcr act; HuH7 TTR promoter-Gaussia luciferase reporter, luminescence; inhibition, % at 16.7 µM; AID 1117279;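 active = average inhibition above the solvent-only control wells' mean plus 3 SD, cut at about 15% in these data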;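 also: 0% = cells with DMSO only and 100% = cells with inhibitor control FD; inhibitors lower well luminescence so higher value means more inhibition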
# TTR up confirm – confirmation of human transthyretin transcription activators; activation, % at 16.7 µM; 1,100 tested, under 10 active; AID 1117280; shares compounds with TTR transcr act; SHSY5Y TTR promoter Gaussia luciferase, luminescence; 100% = purified Lucia enzyme wells, no cells;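 active = mean activation above a set limit taken from the earlier primary screen, cut at about 11% in these data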;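 also: 0% = DMSO-treated cells and 100% = recombinant Lucia luciferase without cells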
# Numbers without * were called inactive. This excerpt belongs to a sample that is enriched for hits.
SMILES,TTR transcr act,others
COc1ccc(S(=O)(=O)NC(=O)C2(C)CCN2C(=O)c2cccc(F)c2)cc1 (configuration not stated),0.4,
CC(C)CCN1C(=O)c2cccc3c(N)ccc(c23)C1=O,1.1,
C[C@H](NC(=O)c1[nH]cnc1C(=O)N[C@@H](C)CO)c1ccccc1,1.0,
CC(C)(C)OC(=O)N[C@@H](COCc1ccccc1)C(=O)N[C@@H](CO)[C@H](O)[C@@H]1C[C@@H]1C(=O)N1CCCC1,4.0,
Cc1ccc([N+](=O)[O-])cc1NC(=O)CNC1CCCCC1,17.4*,TTR inh HuH7=-8.0;TTR up confirm=-0.4
O=C(Nc1nnc(-c2ccccc2)o1)c1nc2ccccc2s1,15.2*,TTR inh HuH7=-12.0;TTR up confirm=2.1
C[C@H]1[C@@H](NC(=O)/C=C/c2ccccc2)CC[C@@]23CCCN2C(=O)CCC[C@@H]13,0.0,
CCCCOCCCNC(=O)C[C@H]1C(=O)N(Cc2ccc(OC)cc2)C2=CCCCC[C@@]21C(=O)OC,-0.3,
COc1ccc(NC(=O)Cn2nnc(C(=O)NCc3cccs3)c2N)c(OC)c1,2.3,
CCOC(=O)[C@@]12CCC3=C1N(CCC3)C(=O)[C@H](CC(=O)NCc1ccccc1)C2,1.0,
COc1ccc(C=NNC(=O)CCCC(=O)NN=Cc2ccc(OC)c(OC)c2)cc1OC,-0.2,
COc1ccc(OC)c(NC(=O)C2CC2c2ccccc2)c1 (configuration not stated),-2.0,
CCC[C@H]1[C@@H](NC(=O)c2ccc(Cl)cc2)CC[C@@]23CCCN2C(=O)CCC[C@@H]13,0.5,
Cc1ccc2c(c1)nnn2C1CCN(CC(=O)N(c2ccccc2)c2ccccc2)CC1,-1.6,
O=C(NC1CCCCC1)C(c1cc2ccccc2o1)N1CCOCC1 (configuration not stated),1.3,
O=C(Nc1ccc(F)cc1)OCc1cn(Cc2ccc(Cl)cc2)nn1,1.1,
COC(=O)c1cc(OC)nc(OC)c1,16.3*,TTR inh HuH7=-13.4;TTR up confirm=2.0
CCn1cc(S(=O)(=O)NC2CCCCC2)cn1,1.6,
COc1ccc(/C(C)=N/NC(=O)Cc2c(C)nc(C)[nH]c2=O)cc1,1.8,
Nc1nnnn1CC(=O)N/N=C/c1cccs1,36.3*,TTR inh HuH7=-8.0;TTR up confirm=0.6
COc1ccc(C(=O)C2CCCN(C(=O)c3ccccc3C(C)=O)C2)cc1F (configuration not stated),-0.8,
O=C(CCn1ccc([N+](=O)[O-])n1)NC1CCCCCC1,1.5,
O=C(Cc1cccc(NC(=O)C2CCCN(C(=O)c3ccccc3)C2)c1)Nc1cccc(C(=O)N2CCCCC2)c1 (configuration not stated),2.6,
CC(C)[C@@H](C)/C=C/[C@@H](C)[C@H]1CC[C@@H]2[C@]1(C)CCC1[C@]23C=C[C@]2(C[C@@H](O)CC[C@]12C)N(C(=O)Cc1ccccc1)O3 (some centres not stated),0.0,
COC(=O)[C@]12C[C@H](CC(=O)N3CCN(C(=O)C4CC4)CC3)C(=O)N(Cc3ccco3)C1=C[C@H](C1CCCC1)O[C@@H]2C,0.3,
SMILES,TTR transcr act,others
CCCC[C@H]1C2CC(OC(=O)Nc3ccccc3C(F)(F)F)C(C2)[C@H]2CCCCN21 (some centres not stated),-1.3,
CCCCOCCCNC(=O)C[C@H]1C[C@@]2(C(=O)OC)C(=C[C@H](C(C)(C)C)O[C@@H]2C)N(Cc2ccc(Cl)cc2Cl)C1=O,-0.4,
Cc1ccc(S(=O)(=O)N2CCSCCSCCSCCSCC2)cc1,-1.8,
CCN(CC(=O)Nc1ccc(NC(C)=O)cc1)C(=O)c1c(-c2c(F)cccc2Cl)noc1C,17.0*,TTR inh HuH7=-10.2;TTR up confirm=-0.3
Cc1ccc(-c2nc3ccccc3nc2-c2ccccc2)cc1,1.9,
CC(C)c1ccc2[nH]c(O)c(N=NC(=O)c3ccc(CSc4nncn4C)cc3)c2c1,8.6,
CCCC1CCC2(CC1)CCC2OC(=S)Nc1cccc(I)c1 (configuration not stated),0.9,
COc1ccc(C(C)NC(=O)CCc2ccccc2)cc1 (configuration not stated),0.0,
CC(C)(C)NC(=O)c1nn(Cc2ccccc2)c(=O)c2ccccc12,10.2*,TTR inh HuH7=-27.1;TTR up confirm=0.0
C[C@H]1CN([C@@H](C)CO)C(=O)CCCn2cc(nn2)CO[C@@H]1CN(C)S(=O)(=O)c1ccc(C#N)cc1,2.5,
C#CCNC(=O)C[C@H]1C[C@@]2(C(=O)OC)C(=C[C@H](C3CCCC3)O[C@@H]2C)N(Cc2cccc3ccccc23)C1=O,-2.0,
CC(O)(c1ccccc1)c1nc(-c2cccc(C(=O)O)c2)cs1 (configuration not stated),1.1,
COc1cc(-c2c(C(=O)c3ccccc3)[nH]c(N)c2C(N)=O)ccc1O,3.4,
CCOC(=O)C1C[C@@H](O)C=CC1=O (some centres not stated),0.3,
O=C(Nc1ccon1)C12CC3CC(C1)CC(n1cnc([N+](=O)[O-])n1)(C3)C2,-0.3,
COc1ccc(NC(=O)C(c2ccccc2)c2ccccc2)c(OC)c1,0.7,
Cc1c(Br)c(C(F)(F)F)nn1CC(=O)NCc1ccco1,0.0,
Cc1cc(SCC(=O)N/N=C/c2ccc(O)c(O)c2)c(C)cc1Br,4.4,
Cc1ccc(CN(C)C(=O)c2cccc(S(=O)(=O)N3CCN(Cc4ccccc4)CC3)c2)o1,-1.3,
Cc1nn(Cc2ccccc2)c(Cl)c1C(=O)NCCc1ccc(Cl)cc1,-0.8,
CN(C)CCCNC(=O)c1ccc(-c2ccccc2)cc1,22.0*,TTR inh HuH7=-10.0;TTR up confirm=0.1
CCc1ccccc1NC(=O)NNC(=O)CCc1ccc(OC)cc1,12.9*,TTR inh HuH7=-24.9;TTR up confirm=2.0
O=C(NCc1ccco1)O[C@@H]1CC[C@@]23CCCN2C(=O)CCC[C@H]3C1,-0.1,
Cc1ccc(S(=O)(=O)N(C)C[C@@H]2Oc3ccc(NC(=O)Cn4cnnn4)cc3C(=O)N([C@@H](C)CO)C[C@H]2C)cc1,21.4*,TTR inh HuH7=-12.2;TTR up confirm=-1.2
COc1ccc(CNC(=O)CN2C(=O)COc3ccc(S(=O)(=O)N4CCCC4)cc32)cc1,-0.2,
SMILES,TTR transcr act,others
CS(=O)(=O)N1c2ccccc2C[C@H]1Cc1cc2ccccc2o1,-1.1,
CC1=C(C)[N+](=O)C2CCCCC2N1[O-] (configuration not stated),13.0*,TTR inh HuH7=-6.3;TTR up confirm=-0.3
Cc1ccc(C(C(=O)NC2CCCC2)N(Cc2cccnc2)C(=O)c2snc(C(N)=O)c2N)o1 (configuration not stated),-0.5,
COc1ccc(Cc2nc3ccc(C(=O)NCc4cc(C)no4)cc3o2)cc1OC,9.9*,TTR inh HuH7=1.4;TTR up confirm=0.1
CC(=O)Nc1sc2c(c1-c1cc3ccccc3o1)CCNC2,1.4,
C=CCN(C(=O)[C@@H](C)[C@@H](O)c1ccc(C(C)=O)cc1)c1ccccc1,4.1,
O=C(Cc1cccc(NC(=O)C2CCCN(C(=O)C3CC3)C2)c1)Nc1ccc(C(=O)N2CCCCC2)cc1 (configuration not stated),0.8,
O=C(COC(=O)COc1ccccc1)NCc1ccc2c(c1)OCO2,4.3,
COC(=O)NC1(C(F)(F)F)C(=O)NC(C)=C1C(=O)OC (configuration not stated),18.7*,TTR inh HuH7=-8.5;TTR up confirm=-0.7
N/C(Cc1cccs1)=N\OC(=O)COc1ccccc1Cl,11.1*,TTR inh HuH7=10.6;TTR up confirm=0.3
